# Results taken from PubChem BioAssay.
# Values joined by “and” are separate entries in the source; they are usually repeats but may differ in a detail not shown here. Equal values may be shown once. Active and inactive are the calls of the source.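 The calls were made as follows, unless noted: active = compounds whose cell count with miR-34 switched on is under 0.7 times the count with it off; inactive = the rest.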
# Experiments:
# [1] = liver-stage malaria parasite growth inhibition, primary screen, cell-based, HepG2, luciferase luminescence, HepG2 viability (AID 624349; in the data active = parasite load remaining mostly below about 12%, no sharp cut-off; inactive = mostly above about 10%;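 also: 100% = mean of DMSO negative control wells on the same plate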); settings: P. berghei liver stage in HepG2, luciferase luminescence, concentration not given here; parasite load remaining: stronger effect = lower value; viability: measured here: HepG2 viability without parasites
# [2] = tested on: Aerobactin synthetase IucA (Klebsiella pneumoniae); experiment: IucA aerobactin synthetase inhibitors, biochemical, Tocris library, absorbance (AID 1345561; call rule not given here;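 also: 100% = enzyme without compound and 0% = no enzyme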); settings: purified IucA enzyme assay, absorbance (OD) read-out; stronger effect = lower value;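 tested at 8 µM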
# [3] = sensitizers of A549 cells to miR-34 induction, primary screen, imaging, A549 dox-inducible miR-34, nuclei and caspase counts (AID 1347080); settings: A549 miR-34 inducible, Hoechst nuclei count, 48 h
# [4] = viability rescue of complex I mutant cybrids, primary screen, cell-based, galactose medium, ATP luminescence (AID 1645843;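 active = z-score of at least 1.8 in each of two replicates, scored against plate mean and spread of sample wells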;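 also: positive z means more ATP and so rescue of galactose-driven cybrid death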); settings: complex I mutant cybrid cells, 72 h, stronger effect = higher value
# [5] = LFS_MB_P medulloblastoma growth inhibition, cell-based, chromothripsis tumors, cisplatin or BGB combos (AID 1671449; in the data active = inhibition above about 80%;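 also: cells exposed for 96 hours; 0% = vehicle DMSO and 100% = killing by high DMSO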); settings: LFS_MB_P medulloblastoma cells
# [6] = HDN33 neuroblastoma growth inhibition, cell-based, chromothripsis tumors, cisplatin or BGB combos (AID 1671450; in the data active = inhibition above about 80%;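 also: cells exposed to compound for four days; 0% = vehicle DMSO and 100% = cell killing by high DMSO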); settings: HDN33 neuroblastoma cells, stronger effect = higher value
# [7] = ICB984 medulloblastoma cell growth inhibition, synergistic combos for chromothripsis tumors, cisplatin or BGB combos (AID 1671451; call rule not given here;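 also: cells exposed for 96 hours before readout; 0% = vehicle DMSO and 100% = killing by high DMSO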); settings: ICB984 medulloblastoma cells, drug combinations, stronger effect = higher value
# [8] = HTB85 osteosarcoma cell growth inhibition, synergistic combos for chromothripsis tumors, BGB or cisplatin IC20 combos (AID 1671453; in the data active = inhibition above about 80%;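 also: cells exposed for 96 hours before readout; 0% = vehicle DMSO and 100% = high DMSO killing control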); settings: HTB85 osteosarcoma cells, drug combinations, stronger effect = higher value
# [9] = stronger effect = lower value, cell number ratio, induced over uninduced
# [10] = measured here: relative caspase fold change +Dox/-Dox
# [11] = measured here: total cells with miR-34 induction, stronger effect = lower value
# [12] = measured here: total cells without miR-34 induction
compound,measurement,setting,value
O=C1NC(=O)c2cc(Nc3ccc(F)cc3)c(Nc3ccc(F)cc3)cc21,parasite load remaining,[1],41.4% (inactive)
same,viability,[1],70.7%
same,remaining activity,[2],103% (inactive)
same,fold change,[3]; [9],1.25 (inactive)
same,fold change,[3]; [10],0.934
same,cell count,[3]; [11],3220
same,cell count,[3]; [12],2570
same,z-score,[4],-0.645 (inactive)
COC(=O)c1ccccc1NC(=O)c1ccc(F)cc1,remaining activity,[2],99.3% (inactive)
same,fold change,[3]; [9],0.965 (inactive)
same,fold change,[3]; [10],0.872
same,cell count,[3]; [11],7260
same,cell count,[3]; [12],7520
same,z-score,[4],0.635 (inactive)
COc1ccc2[nH]c(I)c(CCNC(C)=O)c2c1,remaining activity,[2],98.4% (inactive)
same,fold change,[3]; [9],0.928 (inactive)
same,fold change,[3]; [10],0.922
same,cell count,[3]; [11],8770
same,cell count,[3]; [12],9460
same,z-score,[4],0.09 (inactive)
COC(=O)/C=C/c1cc(O)ccc1O,remaining activity,[2],98.4% (inactive)
same,fold change,[3]; [9],0.869 (inactive)
same,fold change,[3]; [10],0.871
same,cell count,[3]; [11],8110
same,cell count,[3]; [12],9340
same,z-score,[4],-1.21 (inactive)
O=c1cc(N2CCNCC2)oc2c(-c3ccccc3)cccc12,parasite load remaining,[1],25.4% (inactive)
same,viability,[1],90.4%
same,remaining activity,[2],83.1% (inactive)
same,fold change,[3]; [9],0.968 (inactive)
same,fold change,[3]; [10],1.21
same,cell count,[3]; [11],7780
same,cell count,[3]; [12],8040
same,z-score,[4],1.52 (inactive)
O=C(Nc1ccc(C(F)(F)F)cn1)N1CCN(c2ncccc2C(F)(F)F)CC1,remaining activity,[2],86.8% (inactive)
same,fold change,[3]; [9],0.952 (inactive)
same,fold change,[3]; [10],1.39
same,cell count,[3]; [11],6230
same,cell count,[3]; [12],6540
same,z-score,[4],-0.475 (inactive)
NS(=O)(=O)c1cccc2c1c([N+](=O)[O-])cc1nc(O)c(O)nc12,remaining activity,[2],120% (inactive)
same,fold change,[3]; [9],1.03 (inactive) and 0.923 (inactive)
same,fold change,[3]; [10],1.03 and 0.947
same,cell count,[3]; [11],11000 and 9080
same,cell count,[3]; [12],10700 and 9830
same,z-score,[4],0.68 (inactive) and 0.65 (inactive)
C=CC(=O)c1ccc2ccccc2c1,remaining activity,[2],118% (inactive)
same,fold change,[3]; [9],0.911 (inactive)
same,fold change,[3]; [10],1.23
same,cell count,[3]; [11],8570
same,cell count,[3]; [12],9410
same,z-score,[4],-0.58 (inactive)
Cc1ccc(OC[C@@H](O)[C@H](C)NC(C)C)c2c1CCC2,remaining activity,[2],82.6% (inactive)
same,fold change,[3]; [9],0.94 (inactive)
same,fold change,[3]; [10],1.07
same,cell count,[3]; [11],8280
same,cell count,[3]; [12],8800
same,z-score,[4],-0.36 (inactive)
Cc1ccc(S(=O)(=O)NCc2ccccc2)cc1,remaining activity,[2],121% (inactive)
same,fold change,[3]; [9],0.861 (inactive)
same,fold change,[3]; [10],0.767
same,cell count,[3]; [11],8330
same,cell count,[3]; [12],9670
same,z-score,[4],-0.21 (inactive)
Cc1cccc(C)c1NC(=O)C[N+](C)(C)C,remaining activity,[2],109% (inactive)
same,fold change,[3]; [9],1 (inactive)
same,fold change,[3]; [10],0.946
same,cell count,[3]; [11],9170
same,cell count,[3]; [12],9160
same,z-score,[4],-0.035 (inactive)
FC(F)(F)c1cc(CO[C@H]2CCCN[C@H]2c2ccccc2)cc(C(F)(F)F)c1,remaining activity,[2],112% (inactive)
same,fold change,[3]; [9],1.01 (inactive)
same,fold change,[3]; [10],0.987
same,cell count,[3]; [11],2150
same,cell count,[3]; [12],2140
same,z-score,[4],-0.8 (inactive)
CC(C)C1C2CCC(C2)C1N (configuration not stated),remaining activity,[2],119% (inactive)
same,fold change,[3]; [9],0.973 (inactive)
same,fold change,[3]; [10],0.597
same,cell count,[3]; [11],9360
same,cell count,[3]; [12],9620
same,z-score,[4],-0.42 (inactive)
C[C@@H]1CC2C3CCC4=CC(=O)C=CC4(C)C3(F)[C@@H](O)CC2(C)C1(O)C(=O)CO (some centres not stated),remaining activity,[2],110% (inactive)
same,fold change,[3]; [9],0.804 (inactive)
same,fold change,[3]; [10],0.753
same,cell count,[3]; [11],7230
same,cell count,[3]; [12],8990
same,z-score,[4],0.725 (inactive)
Cc1nc2sccn2c(=O)c1CCN1CCC(=C(c2ccccc2)c2ccc(F)cc2)CC1,remaining activity,[2],120% (inactive)
same,fold change,[3]; [9],0.974 (inactive)
same,fold change,[3]; [10],1.11
same,cell count,[3]; [11],7180
same,cell count,[3]; [12],7370
same,z-score,[4],-0.655 (inactive)
Brc1cc2c(cc1[C@H]1Nc3ccccc3[C@H]3C=CC[C@H]31)OCO2 (racemic),remaining activity,[2],123% (inactive)
same,fold change,[3]; [9],0.953 (inactive)
same,fold change,[3]; [10],1.69
same,cell count,[3]; [11],6570
same,cell count,[3]; [12],6900
same,z-score,[4],-0.975 (inactive)
O=c1cc(N2CCOCC2)oc2c1ccc1ccccc12,parasite load remaining,[1],36.5% (inactive)
same,viability,[1],108%
same,remaining activity,[2],119% (inactive)
same,fold change,[3]; [9],1.08 (inactive)
same,fold change,[3]; [10],1.44
same,cell count,[3]; [11],6910
same,cell count,[3]; [12],6380
same,z-score,[4],1.36 (inactive)
same,inhibition,"[5]; at 0.5 µM, stronger effect = higher value",-16% (inactive)
same,inhibition,"[5]; measured here: combination with BGB IC20, at 0.005 µM",-21.9%
same,inhibition,"[5]; measured here: combination with BGB IC40, at 0.005 µM",39.3%
same,inhibition,"[5]; measured here: combination with BGB IC40, at 0.05 µM",-14.5%
same,inhibition,"[5]; measured here: combination with cisplatin, at 0.5 µM, stronger effect = higher value",-18.2%
same,inhibition,"[5]; measured here: combination with cisplatin, at 5 µM, stronger effect = higher value",6.61%
same,inhibition,"[6]; BGB combo, at 5 µM",-27.9%
same,inhibition,[6]; at 0.5 µM,5.72% (inactive)
same,inhibition,"[6]; cisplatin combo, at 5 µM",-6.14%
same,inhibition,"[6]; measured here: with BGB IC20 combination, at 0.5 µM",-2.44%
same,inhibition,"[6]; measured here: with cisplatin IC20 combination, at 0.5 µM",15.8%
same,inhibition,"[6]; single agent, at 5 µM",4.04%
same,inhibition,"[7]; BGB IC20 combo, at 0.005 µM",3.18%
same,inhibition,"[7]; BGB IC40 combo, at 0.005 µM",-0.874%
same,inhibition,"[7]; BGB IC40 combo, at 0.05 µM",-4.91%
same,inhibition,[7]; at 0.5 µM,-11.2% (inactive)
same,inhibition,"[7]; cisplatin combo, at 0.05 µM",-10.2%
same,inhibition,"[7]; cisplatin combo, at 0.5 µM",-14.9%
same,inhibition,"[7]; cisplatin combo, at 5 µM",-15.9%
same,inhibition,"[7]; measured here: 5 uM single agent, at 5 µM",0.403%
same,inhibition,[8]; at 0.5 µM,-0.76% (inactive)
same,inhibition,"[8]; measured here: with BGB IC20, at 0.5 µM",5.35%
same,inhibition,"[8]; measured here: with BGB IC20, at 5 µM",11.2%
same,inhibition,"[8]; measured here: with cisplatin IC20, at 0.5 µM",-3.29%
same,inhibition,"[8]; measured here: with cisplatin IC20, at 5 µM",1.5%
same,inhibition,"[8]; single agent, at 5 µM",5%
COc1cc2ncnc(Nc3ccc(Oc4ccccc4)cc3)c2cc1OC,parasite load remaining,[1],30.7% (inactive)
same,viability,[1],67.6%
same,remaining activity,[2],104% (inactive)
same,fold change,[3]; [9],0.963 (inactive)
same,fold change,[3]; [10],1.11
same,cell count,[3]; [11],8700
same,cell count,[3]; [12],9040
same,z-score,[4],0.48 (inactive)
